A short description of assay [1]: Cell Viability - Jurkat (AID 426;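 active = dose-dependent loss of cell ATP signal giving a full or clear fitted curve, ranked by lower potency value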;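 note: potency is the fitted concentration of half-maximal effect; cells exposed to compound for 40 hours at 37 °C before ATP read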). To be noted: qHTS. In a few lines:
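Luminescent ATP read-out (CellTiter-Glo, 20 min at room temperature) after 40 hr compound exposure at 37 °C of Jurkat E6-1 cells, 5000/well. Decreased ATP taken as cytotoxicity; AC50 from standard Hill equation.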

Assay [2] is described as follows: Cell Viability - NIH 3T3 (AID 541).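 Note: cells exposed to compound for 40 hours; plate controls were DMSO alone for no effect and tamoxifen positive control for full effect; nearly all actives have a fitted effect of over 25% in size.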 The note with it: NIH 3T3 cell viability, qHTS; activity change, negative = cytotoxicity: at 92.2 µM (top of the series). In a few lines: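 qHTS format; 40 hr compound exposure, 37 °C; CellTiter-Glo luminescence (cellular ATP) read-out after 20 min at RT. Decrease in ATP = cytotoxicity; AC50 from standard Hill fit.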
For orientation: qHTS replaces the single test concentration by a dilution series.

Assay [3] is described as follows: Cellular Toxicity (caspase-3) SHSY5Y (AID 657).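 Note: cells exposed to compound for 16 hours at 37 °C.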 To be noted: SH-SY5Y caspase-3 activation; series mostly up to 91.7 µM. In a few lines: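 qHTS, SH-SY5Y, 1500 cells/well, 5 h pre-incubation 37 °C; compound 16 h 37 °C; Caspase-Glo 3/7 1 h RT; luminescence. Norm.: DMSO = 0, 10 uM staurosporine = 100%. Hill fit → AC50.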
A short description of assay [4]: Cellular Toxicity (caspase-3) Mesangial (AID 660).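 Note: combined caspase 3 and 7 activity read by Caspase-Glo luminescence; cells exposed to compound for 16 h before the caspase read.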 To be noted: mesangial cells, normalized: DMSO 0%, 100 µM tamoxifen 100%; series mostly up to 91.7 µM. Put shortly: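 Luminescent Caspase-Glo 3/7 readout (aminoluciferin substrate cleavage, 20 min RT) after 16 h compound exposure at 37 °C of normal human mesangial cells. Signal increase normalized between DMSO basal and 100 uM tamoxifen; Hill-equation AC50.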

A short description of assay [5]: Cellular Toxicity (caspase-3) H-4-II-E (AID 663).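 Note: cells exposed to compound for 16 hr before readout.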 To be noted: H-4-II-E rat hepatoma; Potency: caspase-3 activation; series mostly up to 92.2 µM. Put shortly: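 H-4-II-E rat hepatoma, 1500 cells/well, 5 hr settle at 37 °C; compound 16 hr, 37 °C, complete medium; Caspase-Glo 3/7, 20 min RT; luminescence. DMSO = 0%, 100 uM tamoxifen = 100%; Hill-equation AC50.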
Assay [6] has as its target Cytochrome P450 3A4 (Homo sapiens) (UniProt P08684). As to the kind of experiment: qHTS Assay for Inhibitors and Substrates of Cytochrome P450 3A4 (AID 884). Note: % is set by controls: 0 for no effect and ±100 for the full control effect; nearly all actives have a fitted effect of over 50% in size. To be noted: recombinant CYP3A4, Luciferin-PPXE luminescence; series mostly up to 57.1 µM. In a few lines: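 Luminescent readout of luciferin produced by CYP3A4 (20 nM) dealkylation of Luciferin-PPXE, 25 uM (its KM). NADPH-driven reaction ran 60 min at RT after 10 min compound preincubation; data scaled to 57 uM ketoconazole as 100% inhibition.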

The target in assay [7] is Estrogen receptor (Homo sapiens) (UniProt P03372). As to the kind of experiment: qHTS assay for small molecule antagonists of estrogen receptor alpha signaling (AID 588513; active = well fitted curve in the direction sought with a large enough effect in the signal ratio, with a control signal flat, not every such curve was filed as active; the % refers to the signal ratio; note: % is set by controls: 0 for no effect and ±100 for the full control effect). The note with it: ER-alpha-UAS-bla HEK293, beta-lactamase ratio, antagonist mode; series mostly up to 76.9 µM. Put shortly:
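Fluorescence from CCF4 substrate after 2 h at room temperature gave reporter activity; cells had been exposed to compound and 0.5nM 17-beta-estradiol for 18 h at 37 C. Hill-equation fitting yielded IC50 and maximal response.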

The target is the same in assay [8]. The assay can be described thus: qHTS assay for small molecule agonists of estrogen receptor alpha signaling (AID 588514; calls by dose curve;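 note: 0% = vehicle only and 100% = reference agonist; nearly all actives have a fitted effect of over 70% in size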). The note with it: ER-alpha-UAS-bla HEK293, beta-lactamase ratio, 18 h; series mostly up to 76.8 µM. Put shortly: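 Read-out: CCF4 fluorescence from a beta-lactamase reporter in ER-alpha-UAS-bla HEK 293 cells after 18 hrs of compound exposure at 37 C. Normalized to 20 nM 17-beta-estradiol (100%) and DMSO (0%).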

The target of assay [9] is Peroxisome proliferator-activated receptor gamma (Homo sapiens) (UniProt P37231). As to the kind of experiment: qHTS assay for small molecule agonists of peroxisome proliferator-activated receptor gamma signaling (AID 588536; active = well fitted curve in the direction sought with a large enough effect in the signal ratio, with a control signal flat, not every such curve was filed as active; the % refers to the signal ratio;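 note: 0% = DMSO basal wells and 100% = rosiglitazone at 2 µM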). The note with it: HEK293 PPARg-UAS-bla, beta-lactamase ratio, 16 h, percent of rosiglitazone response, DMSO as zero; series mostly up to 76.7 µM. Put shortly:
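Using GeneBLAzer HEK293 cells, response was quantified by CCF4 fluorescence and normalized between basal DMSO (0%) and rosiglitazone 2 uM (100%); curves yielded half-maximal stimulation concentration and efficacy.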

For assay [10], the target named is Vitamin D3 receptor (Homo sapiens) (UniProt P11473). The assay can be described thus: qHTS assay for small molecule antagonists of vitamin D receptor signaling (AID 588541; calls by dose curve;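 note: receptor activated by calcitriol during compound treatment; % is set by controls: 0 for no effect and ±100 for the full control effect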). To be noted: HEK293T VDR-UAS-bla, beta-lactamase ratio, antagonist mode; series mostly up to 76.7 µM. In a few lines: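 VDR-UAS-bla HEK293T cells in 2% charcoal-stripped FBS were stimulated with 1-alpha,25-dihydroxyvitamin D3 (3 nM final) plus compound for 16 h at 37 C. The beta-lactamase CCF4 readout was normalized to 50 nM agonist and DMSO, and Hill fits gave IC50.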
Vitamin D3 receptor (Homo sapiens), sequence (P11473 whole entry, looked up): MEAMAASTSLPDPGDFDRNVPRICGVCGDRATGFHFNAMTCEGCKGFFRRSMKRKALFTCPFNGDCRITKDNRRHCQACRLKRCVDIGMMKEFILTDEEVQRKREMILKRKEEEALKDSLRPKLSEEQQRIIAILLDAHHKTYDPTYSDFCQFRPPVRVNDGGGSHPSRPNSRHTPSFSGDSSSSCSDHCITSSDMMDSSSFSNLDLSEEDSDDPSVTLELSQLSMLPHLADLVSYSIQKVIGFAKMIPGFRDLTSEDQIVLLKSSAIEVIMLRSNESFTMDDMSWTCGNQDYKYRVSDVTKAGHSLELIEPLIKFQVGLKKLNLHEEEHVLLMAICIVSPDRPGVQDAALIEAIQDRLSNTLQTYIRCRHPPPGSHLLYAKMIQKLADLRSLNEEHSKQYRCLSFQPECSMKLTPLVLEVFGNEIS

For assay [11] the target is unchanged. The assay can be described thus: qHTS assay for small molecule agonists of vitamin D receptor signaling (AID 588543; calls by dose curve;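 note: 0% = DMSO basal and 100% = reference agonist control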). The note with it: HEK293T VDR-UAS-bla, beta-lactamase ratio, 16 h; series mostly up to 76.8 µM. In a few lines:
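Reporter cells (HEK293T, VDR-UAS-bla) were seeded in medium with 2% charcoal-stripped serum and incubated 5 h, then compounds in concentration series were added for 16 h at 37 °C. Stimulation was scaled between DMSO basal and 50 nM 1α,25-dihydroxyvitamin D3.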

Assay [12] is described as follows: qHTS assay for small molecule activators of the nuclear factor-kappa B (NF-kB) signaling pathway (AID 651749; active = well fitted activation curve with a large enough effect in the signal ratio; the % refers to the signal ratio; note: % of control where 0% means no effect). To be noted: NF-kB-bla ME-180 cells, beta-lactamase FRET ratio, 16 h; stronger effect = higher value. In a few lines:
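NF-kB-bla ME-180 cells, 2,000/well; 23 nL compound or DMSO pinned; 16 hr, 37C/5% CO2; beta-lactamase FRET read-out.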

The target in assay [13] is Tumor necrosis factor (Homo sapiens) (UniProt P01375). The assay can be described thus: qHTS assay to identify small molecules that stimulate Tumor Necrosis Factor-alpha (TNF-alpha) secretion (AID 651757; active = well fitted curve in the direction sought with a large enough effect in the signal ratio; the % refers to the signal ratio; note: potency is the fitted concentration of half-maximal effect). The note with it: Human cells, HTRF 665/615 ratio; series mostly up to 92.2 µM. Put shortly:
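THP-1 cells, 3000/well; compound 17 hrs, 37 C; add cryptate/XL665 anti-TNF-alpha antibody pair; 3 hr RT; TR-FRET (HTRF) read of secreted TNF-alpha. Quantitative HTS format.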

Assay [14] in a line: qHTS assay for small molecule antagonists of the retinoid-related orphan receptor gamma (ROR-gamma) signaling pathway - cell viability counter screen (AID 720652; active = well fitted curve in the direction sought with a large enough effect in the repeat runs; an effect the other way counts as inactive or inconclusive;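 note: CHO reporter cells with doxycycline-induced ROR-gamma expression; compound exposure lasted 16 hr before ATP read; % is set by controls: 0 for no effect and ±100 for the full control effect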). To be noted: RORgamma reporter cell line viability counter screen; series mostly up to 92.2 µM. Put shortly:
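CHO RORE-LUC/TET-ROR line, 1,000 cells/well, 37 C 5% CO2 5 hr; cpd or DMSO + doxycycline induction, 16 hr. CellTiter-Glo, 30 min RT, luminescence = ATP content.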

Assay [15] in a line: qHTS assay for small molecule activators of the human pregnane X receptor (PXR) signaling pathway (AID 720659; call rule not given here; note: 0% is about no effect). To be noted: DPX-2 HepG2 CYP3A4-luciferase, 24 h; series mostly up to 92.3 µM.
A short description of assay [16]: Cellular Toxicity (caspase-3) BJ (AID 658).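 Note: cells exposed to compound for 16 hours.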 The note with it: BJ fibroblasts, luminescence; Potency: caspase-3 activation; series mostly up to 91.7 µM. In a few lines:
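qHTS, BJ fibroblasts, 1000 cells/well; 5 hr preincubation, 16 hr compound, 37 °C; Caspase-Glo 3/7 reagent, 1 hr RT; luminescence. DMSO = 0%, 10 uM staurosporine = 100%. Hill-equation AC50.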

Assay [17] deals with Peroxisome proliferator-activated receptor delta (Homo sapiens) (UniProt Q03181). As to the kind of experiment: qHTS assay for small molecule antagonists of peroxisome proliferator-activated receptor delta signaling (AID 588535; active = well fitted inhibition curve with a large enough effect in the signal ratio, with a control signal flat, not every such curve was filed as active; the % refers to the signal ratio). To be noted: HEK293T PPARd-UAS-bla, beta-lactamase FRET ratio, 18 h; series mostly up to 76.7 µM. Put shortly:
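Beta-lactamase reporter read-out (405 nm excitation, 460/530 nm emission) after CCF4 loading for 2 hrs at RT. HEK293T PPAR-delta-UAS-bla cells, 2% charcoal/dextran FBS, compounds for 18 hrs at 37 C. Hill fit gave IC50 and efficacy.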

The nature of assay [18]: qHTS assay for small molecule agonists of the antioxidant response element (ARE) signaling pathway (AID 651741; active = well fitted activation curve with a large enough effect in the signal ratio; the % refers to the signal ratio; note: potency is the fitted concentration of half-maximal effect; for activation: % of control where 0% means no effect). The note with it: HepG2 ARE-bla reporter, beta-lactamase FRET ratio, 16 h; series mostly up to 96 µM. In a few lines:
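HepG2 ARE-bla reporter cells, 2,000/well; 5 h settle at 37 C/5% CO2; compound pin transfer (23 nL, DMSO); 16 h at 37 C; LiveBLAzer B/G FRET substrate, 2 h RT; fluorescence intensity read.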

Assay [19] in a line: qHTS assay for small molecule activators of the p53 signaling pathway (AID 651743; active = well fitted activation curve with a large enough effect in the signal ratio, not every such curve was filed as active; the % refers to the signal ratio; note: % of control where 0% means no effect). To be noted: HCT-116 p53RE-bla, beta-lactamase FRET ratio, 16 h; activation: stronger effect = higher value. Put shortly: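 Reporter: beta-lactamase driven by p53 response elements, stably integrated in HCT-116 cells. Cells seeded at 4,000/well, 5 h preincubation, compound (DMSO) 16 h at 37 C; B/G FRET substrate 2 h RT; fluorescence intensity read.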

For assay [20], the target named is Nuclear receptor ROR-gamma (Homo sapiens) (UniProt P51449). As to the kind of experiment: qHTS assay for small molecule antagonists of the retinoid-related orphan receptor gamma (ROR-gamma) signaling pathway (AID 651802).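 Note: CHO cells with doxycycline-induced ROR-gamma expression; luciferase reporter luminescence driven by ROR response element; % is set by controls: 0 for no effect and ±100 for the full control effect; nearly all actives have a fitted effect of over 60% in size.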 The note with it: ROR-gamma antagonist cell reporter assay; series mostly up to 92.2 µM. Put shortly:
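Luciferase read-out: ONE-Glo luminescence after 30 min at room temperature, following 16hr doxycycline induction at 37C, 5% CO2 of CHO cells with TET-inducible ROR and RORE-LUC reporter; decreased luminescence = reduced reporter activity.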

“And” between values parts separate entries of the source, which are not always exact repeats. Equal values may be shown once. A number with no mark means an inactive call. Records with an inconclusive call do not appear. The source made the active and inactive calls. Unless noted, calls come from the whole dose curve; as a rule, active = well fitted curve in the direction sought with a large enough effect; inconclusive = small, poorly fitted or top-dose-only effect, or another doubt; inactive = no such curve, though single readings can be large; an effect the other way counts as inactive or inconclusive.

Estrogen receptor (Homo sapiens), sequence (P03372 whole entry, looked up): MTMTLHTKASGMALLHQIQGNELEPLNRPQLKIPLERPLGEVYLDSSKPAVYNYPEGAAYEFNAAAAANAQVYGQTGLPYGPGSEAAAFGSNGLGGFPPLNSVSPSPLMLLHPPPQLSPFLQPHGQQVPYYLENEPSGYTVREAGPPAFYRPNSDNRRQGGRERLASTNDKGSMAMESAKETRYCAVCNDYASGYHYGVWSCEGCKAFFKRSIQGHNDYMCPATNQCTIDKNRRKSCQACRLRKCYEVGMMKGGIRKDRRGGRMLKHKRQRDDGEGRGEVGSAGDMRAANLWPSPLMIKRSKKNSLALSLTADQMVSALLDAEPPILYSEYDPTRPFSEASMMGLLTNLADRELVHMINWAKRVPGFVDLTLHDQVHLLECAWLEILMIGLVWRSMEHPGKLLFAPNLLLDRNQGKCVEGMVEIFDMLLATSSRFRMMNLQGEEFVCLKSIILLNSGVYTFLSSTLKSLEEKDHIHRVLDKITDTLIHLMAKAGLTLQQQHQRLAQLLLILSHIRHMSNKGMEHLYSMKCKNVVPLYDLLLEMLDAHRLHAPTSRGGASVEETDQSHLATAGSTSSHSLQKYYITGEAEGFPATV
Nuclear receptor ROR-gamma (Homo sapiens), sequence (P51449 whole entry, looked up): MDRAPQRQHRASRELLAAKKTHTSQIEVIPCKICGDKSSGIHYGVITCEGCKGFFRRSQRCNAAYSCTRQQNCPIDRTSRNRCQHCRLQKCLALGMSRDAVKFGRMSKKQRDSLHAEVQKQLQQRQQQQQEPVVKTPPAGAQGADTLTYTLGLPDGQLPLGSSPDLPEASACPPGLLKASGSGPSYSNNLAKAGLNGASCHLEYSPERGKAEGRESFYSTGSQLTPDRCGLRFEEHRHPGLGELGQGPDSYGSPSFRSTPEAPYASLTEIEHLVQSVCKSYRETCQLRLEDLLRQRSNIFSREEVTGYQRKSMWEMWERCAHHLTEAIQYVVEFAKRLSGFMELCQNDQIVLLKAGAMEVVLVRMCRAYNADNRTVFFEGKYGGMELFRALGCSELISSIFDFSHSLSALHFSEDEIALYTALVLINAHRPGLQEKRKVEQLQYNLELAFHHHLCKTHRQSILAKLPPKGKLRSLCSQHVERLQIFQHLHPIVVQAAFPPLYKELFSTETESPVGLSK
Peroxisome proliferator-activated receptor gamma (Homo sapiens), sequence (P37231 whole entry, looked up): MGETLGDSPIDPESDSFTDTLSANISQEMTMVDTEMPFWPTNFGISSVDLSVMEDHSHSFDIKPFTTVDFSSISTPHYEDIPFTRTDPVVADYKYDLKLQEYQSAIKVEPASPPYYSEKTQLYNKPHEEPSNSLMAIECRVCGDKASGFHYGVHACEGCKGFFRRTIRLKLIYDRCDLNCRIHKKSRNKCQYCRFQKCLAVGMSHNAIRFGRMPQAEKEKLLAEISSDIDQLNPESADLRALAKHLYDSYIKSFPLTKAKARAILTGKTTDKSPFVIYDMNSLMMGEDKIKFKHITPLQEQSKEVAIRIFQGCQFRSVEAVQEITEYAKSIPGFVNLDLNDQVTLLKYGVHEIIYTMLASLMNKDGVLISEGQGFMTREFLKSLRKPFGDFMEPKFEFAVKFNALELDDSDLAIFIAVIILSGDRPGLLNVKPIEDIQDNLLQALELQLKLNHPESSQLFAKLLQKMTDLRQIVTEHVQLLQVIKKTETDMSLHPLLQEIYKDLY
Tumor necrosis factor (Homo sapiens), sequence (P01375 whole entry, looked up): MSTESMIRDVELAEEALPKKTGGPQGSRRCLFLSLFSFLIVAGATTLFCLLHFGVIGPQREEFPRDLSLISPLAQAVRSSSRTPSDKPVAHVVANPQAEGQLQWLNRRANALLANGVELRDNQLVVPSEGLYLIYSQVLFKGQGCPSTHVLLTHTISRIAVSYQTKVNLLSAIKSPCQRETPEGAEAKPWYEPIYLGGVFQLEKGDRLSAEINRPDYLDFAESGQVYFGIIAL
Cytochrome P450 3A4 (Homo sapiens), sequence (P08684 whole entry, looked up): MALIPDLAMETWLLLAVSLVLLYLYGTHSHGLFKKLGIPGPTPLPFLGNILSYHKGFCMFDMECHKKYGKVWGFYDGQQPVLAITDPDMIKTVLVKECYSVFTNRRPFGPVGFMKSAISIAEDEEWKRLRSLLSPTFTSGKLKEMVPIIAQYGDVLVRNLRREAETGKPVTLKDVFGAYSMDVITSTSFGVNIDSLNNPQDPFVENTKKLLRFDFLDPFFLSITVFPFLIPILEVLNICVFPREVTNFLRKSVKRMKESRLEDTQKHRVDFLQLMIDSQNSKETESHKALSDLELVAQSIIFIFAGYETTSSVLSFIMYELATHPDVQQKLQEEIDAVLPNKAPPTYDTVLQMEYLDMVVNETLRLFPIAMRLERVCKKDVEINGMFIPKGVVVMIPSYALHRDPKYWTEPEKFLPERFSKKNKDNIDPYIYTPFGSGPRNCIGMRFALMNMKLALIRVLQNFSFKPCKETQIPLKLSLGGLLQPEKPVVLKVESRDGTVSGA
Peroxisome proliferator-activated receptor delta (Homo sapiens), sequence (Q03181 whole entry, looked up): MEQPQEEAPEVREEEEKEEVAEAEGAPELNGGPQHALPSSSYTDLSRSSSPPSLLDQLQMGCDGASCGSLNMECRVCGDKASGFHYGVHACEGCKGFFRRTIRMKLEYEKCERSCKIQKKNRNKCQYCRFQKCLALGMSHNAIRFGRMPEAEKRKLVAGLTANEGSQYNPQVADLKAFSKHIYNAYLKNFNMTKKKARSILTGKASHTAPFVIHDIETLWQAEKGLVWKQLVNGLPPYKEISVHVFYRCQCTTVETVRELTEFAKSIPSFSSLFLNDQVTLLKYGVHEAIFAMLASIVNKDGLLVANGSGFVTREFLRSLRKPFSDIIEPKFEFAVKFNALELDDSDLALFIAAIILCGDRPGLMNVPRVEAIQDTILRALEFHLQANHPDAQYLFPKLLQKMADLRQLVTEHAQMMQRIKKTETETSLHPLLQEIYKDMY

For `Cc1ccc(C(=O)O)cc1[N+](=O)[O-]`, the Potency in assay [1] is more than 92 µM. Besides, the activity change, negative = cytotoxicity in assay [2] was -13.4%. Also, the Potency entry in assay [3], in [5], in assay [6], in [8], in assay [10] and in assay [11] was “inactive” in each case. Also, the Potency result in assay [13] and in assay [14] was “inactive” in each case. The call in [4], in [7], in [9] and in [15] was inactive. The activation in assay [12] is -1.02%.
Take `CCNC(=S)NCC`: the Potency in assay [1] was more than 92 µM. In addition, the Potency entry in assay [3], in [16], in assay [8], in [10], in assay [11] and in assay [18] was “inactive” in each case. The Potency entry in [13], in assay [20] and in assay [14] was “inactive” throughout. The call in assay [4], in assay [7], in [17], in [9] and in [15] was inactive. Further, the activation is -0.196% in [19] and 0.201% in assay [12].
As to `O=CC(=O)c1ccccc1`, the Potency entry in assay [3], in assay [6], in [8], in assay [10], in assay [11] and in assay [13] was “inactive” each time. Moreover, the Potency result in assay [14] was “inactive”. In addition, the result in assay [7], in assay [17], in assay [9] and in assay [15] was inactive. Also, the activation was -5.31% in assay [19] and -1.11% in assay [12].
Take `Cc1cc(=O)oc2cc(O)cc(O)c12`: the Potency in assay [1] is more than 92 µM; in assay [18], 13.3 µM (active); in assay [13], 7.5 µM (active). Besides, the Potency entry in assay [3], in assay [16], in assay [10], in assay [20] and in assay [14] was “inactive” in each case. In addition, the result in assay [7], in assay [9] and in assay [15] was inactive. The activation in [19] is 10.2%.
Take `Brc1cc(Oc2cc(Br)c(Br)c(Br)c2Br)c(Br)c(Br)c1Br`: the Potency result in assay [3], in assay [5], in assay [6], in assay [18], in assay [13] and in assay [20] was “inactive” in each case. Also, in [14], the Potency entry was “inactive”. In addition, in assay [17], the result was inactive. Moreover, the activation in assay [19] is -8.15% and -4.88%; in assay [12], 2.9% and 0.823%.
Regarding `c1ccc(SCCSc2ccccc2)cc1`, the Potency in assay [1] was more than 92 µM. The activity change, negative = cytotoxicity in assay [2] was -5.55%. The Potency result in assay [3], in [6], in assay [10], in [11], in [13] and in assay [20] was “inactive” in each case. Further, in assay [14], the Potency result is “inactive”. Further, the outcome in assay [4], in [17] and in assay [9] was inactive. Further, the activation in assay [19] is -1.09%; in assay [12], -4.5%.
As for `CC(=O)OC(C(=O)c1ccccc1)c1ccccc1` (stereo unspecified), the Potency in assay [1] was more than 92 µM. The outcome in assay [4], in [7], in assay [9] and in assay [15] was inactive. Further, the Potency entry in [5], in [6], in [8], in assay [13] and in assay [14] was “inactive” in each case. Also, the activation in [19] was -2.72%; in assay [12] it was 0.305%.
Regarding `O=C(OCC1CO1)C1CCCCC1C(=O)OCC1CO1` (stereo unspecified), the activity change, negative = cytotoxicity in assay [2] was -15%. Also, the Potency result in assay [3], in assay [5], in assay [13], in assay [20] and in [14] was “inactive” throughout. Further, the call in assay [4] and in [15] was inactive. Also, the Potency in assay [18] is 42.2 µM (active).
On to `O=[N+]([O-])c1ccccc1Nc1ccccc1`, for which the Potency in assay [1] was more than 92 µM. Moreover, the activity change, negative = cytotoxicity in assay [2] was -20.1%. Also, the Potency result in [3], in assay [6], in assay [8], in [10], in assay [11] and in [13] was “inactive” throughout. Moreover, the Potency entry in [14] was “inactive”. Besides, the molecule was called inactive in assay [4], in assay [7], in assay [9] and in assay [15]. Further, in assay [19], the activation was -4.76%.

(Values after PubChem BioAssay (NCATS).)
